# Bioassay records (PubChem BioAssay)
# RORgamma inh: blocks mouse ROR gamma transcriptional activity | Drosophila S2 Gal4-RORgamma UAS-luciferase reporter, 20 h | 310,000 compounds, 5.4% hits | Potency, µM (doses to about 53.6 µM), without a hit: at the top dose activity change, negative = inhibition, actives largely listed as inhibitors | P51450; further: nearly all actives have a fitted effect of over 60% in size
# Target sequence (P51450 whole entry, looked up, the tested form may be a part): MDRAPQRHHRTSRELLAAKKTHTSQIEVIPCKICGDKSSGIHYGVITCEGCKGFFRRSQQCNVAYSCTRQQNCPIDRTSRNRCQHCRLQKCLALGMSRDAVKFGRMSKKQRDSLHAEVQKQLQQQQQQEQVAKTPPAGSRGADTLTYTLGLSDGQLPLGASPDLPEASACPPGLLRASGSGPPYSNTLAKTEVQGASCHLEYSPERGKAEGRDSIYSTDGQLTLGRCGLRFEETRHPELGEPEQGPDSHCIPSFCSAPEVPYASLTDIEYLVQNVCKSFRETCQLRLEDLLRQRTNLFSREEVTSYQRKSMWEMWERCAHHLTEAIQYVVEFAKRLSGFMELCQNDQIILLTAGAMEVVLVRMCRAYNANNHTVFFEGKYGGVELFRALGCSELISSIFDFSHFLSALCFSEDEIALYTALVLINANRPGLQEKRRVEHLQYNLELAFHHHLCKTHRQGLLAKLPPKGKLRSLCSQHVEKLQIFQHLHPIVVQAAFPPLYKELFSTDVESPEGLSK
#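 Compounds are pin-transferred onto Drosophila Schneider cells expressing a copper-inducible Gal4–ROR gamma transactivation domain fusion. After 1 hr, copper sulfate is added to 700 uM final; luciferase is read 20 hr later.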
# ELG1 DNA repair: inhibitors of ELG1-dependent DNA repair in HEK293T cells; Potency, µM (top dose mostly 46.1 µM), without a hit: at the top dose activity change, negative = inhibition, hits mostly inhibitors; HEK293T ELG1-luciferase reporter, luminescence, 16 h; DNA damage induced by 5-fluorouridine; AID 504467; 330,000 compounds, 2.3% hits; further: nearly all actives have a fitted effect of over 55% in size
#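 Step one: seed 2,000 cells per well. Step two: pin-transfer compound or DMSO alongside 5-fluorouridine. Step three: incubate 16 hr, 37 °C, 5% CO2. Step four: add ONE-Glo, wait 30 min, read luminescence.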
# VP16 counter: counter-screen for ROR gamma inhibitors: Gal4-VP16 reporter. Potency, µM (doses to about 53.6 µM), for inactives: at the highest dose activity, negative = inhibition, most hits filed as inhibitors. 310,000 compounds, 3.5% hits. Drosophila S2 Gal4-VP16 UAS-luciferase, luminescence, 20 h;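 further: Gal4-VP16 expression switched on by copper sulfate through the metallothionein promoter; nearly all actives have a fitted effect of over 50% in size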
# TDP1 cell CPT: growth inhibition of DT40 Tdp1-/-;hTDP1 cells with camptothecin (screen for TDP1 inhibitors); chicken DT40 Tdp1-/-;hTDP1 cells + 20 nM CPT, ATP luminescence, 48 h; Potency, µM (series often up to 46.2 µM), for inactives: top-dose activity change, negative = growth inhibition, actives largely listed as inhibitors; 420,000 compounds, 12% hits; AID 686979; further: nearly all actives have a fitted effect of over 55% in size
#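 Chicken DT40 Tdp1-/- cells complemented with human TDP1, 400 cells/well, exposed to compounds plus 20 nM camptothecin for at least 48 h at 37 C; viability read as ATP content by CellTiter-Glo luminescence.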
# 12-LOX inh: inhibitors of human 12S-lipoxygenase ALOX12; P18054; purified 12hLO, xylenol orange hydroperoxide absorbance; Potency, µM (series often up to 108 µM), for the others: top-dose activity change, negative = inhibition, hits mostly inhibitors; 580,000 compounds, 1.1% hits; AID 1671190
#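 Purified human 12hLO (150 nM final) in 25 mM Hepes, 0.01% Triton X-100, pH 7.0 was preincubated 15 min at room temperature with compound. Then 40 uM arachidonic acid was added, 30 min. Hydroperoxide was read by Fe-XO absorbance ratio 573/405 nm.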
# DT40 TDP1 no CPT: qHTS for Inhibitors of human tyrosyl-DNA phosphodiesterase 1 (TDP1): qHTS in cells in absence of CPT | DT40 Tdp1-/- hTDP1 cells, no CPT, ATP luminescence, 48 h | Potency, µM (highest dose often 46.2 µM), inactives show at the top dose activity change, negative = growth inhibition, most hits filed as inhibitors | 420,000 compounds, 15% hits; further: nearly all actives have a fitted effect of over 55% in size
#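 Growth kinetics read by CellTiter-Glo luminescence after ≥48 hr at 37 °C. Cells: DT40 Tdp1-/- stably carrying human TDP1, 400 per well, compound exposure in the absence of CPT (DMSO vehicle).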
# Numbers without * were called inactive; ? = inconclusive; . = not tested or not shown; ! = a repeat was not active; [ ] = another dose, or the depositor's remark. Most compounds without a hit are left out; they make up all but 15% or so of the library. The call rests on the fitted dose curve; in most records, active means well fitted curve in the direction sought with a large enough effect; inconclusive means small, poorly fitted or top-dose-only effect, or another doubt; inactive means no such curve, though single readings can be large; an effect the other way counts as inactive or inconclusive. On the % scale 0 is the no-effect control and ±100 the full control effect; potency means the concentration at half of the fitted maximal effect.
SMILES,RORgamma inh,ELG1 DNA repair,VP16 counter,TDP1 cell CPT,12-LOX inh,DT40 TDP1 no CPT
C=CCN1C(=O)[C@@H]2Cc3c([nH]c4ccccc34)C(c3ccc(O)cc3)N2C1=S (some centres undefined),14%,0%,2%,?,.,16µM*
Nc1c(Cl)cccc1C(=O)OCc1nc(N)c2ccccc2n1,.,.,.,.,35%,.
O=C(NCCc1ccc(Cl)cc1)c1ccc(CS(=O)(=O)c2ccc(Cl)cc2)o1,.,.,.,16µM*,3%,?
Cc1ccc(OCCSc2nc3ccc(NC(=O)c4cccs4)cc3s2)cc1,.,.,.,-24%,-9%,-25%
COc1ccc(S(=O)(=O)Cc2ccc(C(=O)NC3CCC(C)CC3)o2)cc1 (centres undefined),23%,-2%,3%,-8%,-5%,?
CCOC(=O)C1C(=O)C=C(/C=C/c2ccco2)CC1c1ccccc1 (centres undefined),.,.,.,.,6.3µM*,.
CCN(Cc1ccccc1)C(=O)c1ccc(N(C)S(=O)(=O)c2ccc(C)cc2)cc1,.,0%,.,18µM*,?,15µM*
CCc1cccc(NC(=O)Cn2c(=O)ccc3cc(S(=O)(=O)N4CCC(C)CC4)ccc32)c1,.,.,.,18µM*,-14%,16µM*
N#Cc1ccc(F)c(CSc2nnc(N)s2)c1,.,.,.,.,-10%,.
COc1ccc(C(NC(=O)C2CCN(CCOc3ccc(Cl)cc3Cl)CC2)c2ccccn2)cc1 (centres undefined),.,.,.,?,-11%,23µM*
Cc1ccc(-n2cc[nH]c2=S)cc1C,0.05µM*,5%,-92%,-1%,?,-13%
Cc1ccc(Nc2nc(N)c([N+](=O)[O-])c(NCCO)n2)cc1,31%,?,-1%,?,115%,?
CCCOc1ccc(CNC(=O)C(C)C2CCOCC2)cc1 (centres undefined),.,.,.,.,14%,.
CC(=O)Oc1ccc(N(C(C)=O)S(=O)(=O)c2ccc(Cl)cc2)c2ccccc12,?,18µM*,?,29µM*,-2%,?
Cc1cc(C)c2[nH]c(=O)c(CN(CC3CCCO3)C(=S)Nc3ccccc3)cc2c1 (centres undefined),7%,-16%,-12%,?,-7%,?
COc1cc(CCN2C(=O)c3cccc4cccc(c34)C2=O)c(S(=O)(=O)N2CCC(C)CC2)cc1OC,?,21µM*,2%,26µM*,?,2.6µM*
COc1ccc(CN(C)C(=O)c2cccc(S(=O)(=O)N3CCN(c4ccccc4)CC3)c2)c(OC)c1OC,.,?,.,12µM*,0%,13µM*
CCCCC/C=C\C=C\C(=O)OCC,.,.,.,.,-28%[176 µM],.
COc1cccc(N2CCN(S(=O)(=O)c3ccc4c(c3)CC(C)N4C(=O)C3CC3)CC2)c1 (centres undefined),22%,-3%,-3%,?,-21%,-21%
Cc1ccc(OCC(=O)Nc2ccccc2C(=O)OCc2cc(=O)n3nc(C4CC4)sc3n2)cc1,.,.,.,7.3µM*,-6%,10µM*
Cc1cc(C)c(NC(=O)c2cnc3ccccc3n2)c(C)c1,.,.,.,.,0%,.
CCN(C(=O)c1cc(Cl)ccc1OC)C1CCCCC1,-5%,-2%,5%,?,0%,23µM*
O=S(=O)(c1ccccc1)N1CCN(c2ncnc3sc(-c4ccccc4)cc23)CC1,16%,?,?,21µM*,1%,12µM*
O=C(c1ccc2ncsc2c1)N1CCN(c2cccc(C(F)(F)F)c2)CC1,.,-8%,.,2.9µM*,-24%,1.5µM*
N=c1c2c(-c3ccccc3)c(-c3ccccc3)n(Cc3ccco3)c2ncn1Cc1ccco1,?,-4%,28µM*,9.2µM*,?,6.5µM*
SMILES,RORgamma inh,ELG1 DNA repair,VP16 counter,TDP1 cell CPT,12-LOX inh,DT40 TDP1 no CPT
O=C(NCc1ccc(F)cc1)C(=O)NCC1CCCN1S(=O)(=O)c1ccccc1 (centres undefined),.,?,.,-27%,?,?
COC(=O)c1ccc2nc(C)cc(Nc3ccc(O)cc3)c2c1,.,.,.,21µM*,?,15µM*
CCOCCCNC1=C(Cl)C(=O)c2ccccc2C1=O,-42%,-24%,?,5.8µM*,0%,6.5µM*
COc1ccc(O)c(-c2cc(-c3ccccc3Cl)[nH]n2)c1,?,0%,?,?,-29%,-30%
COc1ccc(NC(=O)CCNS(=O)(=O)c2ccc3c(c2)CC(C)N3C(=O)C2CC2)cc1 (centres undefined),13%,-6%,6%,?,9%,-28%
Cc1ccc(-n2c(SCC(=O)Nc3ccccc3Cl)nc3c(=O)[nH]cnc32)cc1,.,.,.,.,-4%,.
CC(=O)N1c2ccc(S(=O)(=O)NCCC(=O)N3CCC(C)CC3)cc2CC1C (centres undefined),0%,-12%,-8%,?,7%,-18%
O=C(Nc1ccc(N2CCN(C(=O)c3cccs3)CC2)cc1)c1ccco1,7%,-1%,-5%,5%,9%,-9%
O=C(Nc1ccc2oc(-c3ccncc3)nc2c1)c1cccc(Cl)c1,.,.,.,.,5%,.
CCOC(=O)[C@H](CCc1ccccc1)N[C@@H](C)C(=O)N1Cc2ccccc2C[C@H]1C(=O)O,.,.,.,?,?,0.26µM*!
CC(NC(=O)c1cc(F)c(F)c(F)c1F)c1ccc(-n2ccnc2)cc1 (centres undefined),10%,5%,-16%,23µM*,12%,?
O=C(CNC(=O)c1ccc(F)cc1)N/N=C/c1cc(Br)ccc1OC(=O)/C=C/c1ccco1,5µM*,?,?,9.2µM*,-17%,2.6µM*
CCC(=O)N1CCCN(S(=O)(=O)c2ccc(C)cc2)C1c1ccc(OC)cc1 (centres undefined),-6%,5%,-1%,-9%,-25%,15µM*
O=C(Nc1ccc(S(=O)(=O)NCc2ccccc2)cc1)c1ccc(Br)o1,?,?,-5%,21µM*,-8%,21µM*
O=C(c1ccc(F)cc1)C(CN1CCOCC1)c1ccccc1 (centres undefined),5.6µM*,?,11µM*,1.8µM*,-21%,1.3µM*
CC(O)(c1cccc(F)c1)c1nc(-c2cccc(C(=O)O)c2)cs1 (centres undefined),.,.,.,-1%,-3%,-1%
CC(c1ccc(S(C)(=O)=O)cc1)N(C)S(=O)(=O)c1ccc(Cl)c(Cl)c1 (centres undefined),.,.,.,.,4%,.
Cc1ccccc1-c1nc(C#N)c(NCCCN(C)C)o1,.,.,.,.,-4%,.
Cc1ccccc1CS(=O)(=O)N1CCC(C(=O)Nc2c(C)n(C)n(-c3ccccc3)c2=O)CC1,.,.,.,.,-23%,.
CCOC(=O)c1cc2c(ccn2-c2ccc(F)cc2)n1CC(=O)N1CCN(C(=O)c2ccco2)CC1,-5%,?,-7%,?,39%[57.4 µM],12µM*
O=[N+]([O-])c1cc2c(c([N+](=O)[O-])c1)Nc1ccccc1O2,.,.,.,12µM*,-25%,7.3µM*
O=C(N/N=C/c1c(O)n(-c2ccccc2Cl)c(=O)c2ccccc12)C1COc2ccccc2O1 (centres undefined),4µM*,?,2.8µM*,?,.,?
CC(C)(C)NC(NC(=O)c1cccc(Cl)c1)C(Cl)(Cl)Cl (centres undefined),.,.,.,.,14%,.
CCOC(=O)c1csc(NC(=O)CSc2nnnn2-c2ccc(OC)cc2)n1,21%,1%,-1%,?,6%,?
